Screening data deposited in PubChem by National Center for Advancing Translational Sciences (NCATS).
AmpC inh no detg: inhibitors of E. coli AmpC beta-lactamase without detergent | P00811 | 330,000 compounds, 0.52% hits | Potency, µM (highest dose often 57.1 µM), most hits filed as inhibitors | AmpC nitrocefin hydrolysis, absorbance 480 nm, 0.0001% Triton | AID 485341; further: nearly all actives have a fitted effect of over 20% in size
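AmpC (5.3 nM in the dispensed reagent) in 20 mM phosphate pH 7.0 with 0.01% (detergent screen) or 0.0001% Triton X-100 was preincubated with compounds for 15 min at room temperature. Nitrocefin was then added from an 800 uM solution, and hydrolysis was followed at 480 nm.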
AmpC inh detg: blocks E. coli AmpC beta-lactamase in detergent assay | AmpC hydrolysis of nitrocefin, absorbance 480 nm, 0.01% Triton | Potency, µM (doses to about 114 µM), hits mostly inhibitors | P00811 | 370,000 compounds, 0.041% hits; further: nearly all actives have a fitted effect of over 25% in size
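AmpC (5.3 nM in the dispensed reagent) in 20 mM phosphate pH 7.0 with 0.01% (detergent screen) or 0.0001% Triton X-100 was preincubated with compounds for 15 min at room temperature. Nitrocefin was then added from an 800 uM solution, and hydrolysis was followed at 480 nm.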
Sm TGR inh: S. mansoni TGR enzyme inhibition | Q962Y6 | purified TGR, DTNB reduction, TNB absorbance 405 nm | Potency, µM (highest dose often 114 µM), most hits filed as inhibitors | 360,000 compounds, 3% hits | AID 485364; further: nearly all actives have a fitted effect of over 60% in size
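Kinetic colorimetric format: TGR-catalysed, NADPH-driven DTNB reduction monitored via TNB absorbance. Enzyme dispensed at 20 nM; compound exposure 15 min at room temperature before reaction start.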
FBPA Giardia inh: Giardia lamblia aldolase inhibition. AID 2451. Potency, µM (titrated, usually from 59.6 µM), actives largely listed as inhibitors. A8B2U2. 290,000 compounds, 0.71% hits. purified Giardia FBPA; further: nearly all actives have a fitted effect of over 55% in size
Target sequence (A8B2U2 whole entry, looked up): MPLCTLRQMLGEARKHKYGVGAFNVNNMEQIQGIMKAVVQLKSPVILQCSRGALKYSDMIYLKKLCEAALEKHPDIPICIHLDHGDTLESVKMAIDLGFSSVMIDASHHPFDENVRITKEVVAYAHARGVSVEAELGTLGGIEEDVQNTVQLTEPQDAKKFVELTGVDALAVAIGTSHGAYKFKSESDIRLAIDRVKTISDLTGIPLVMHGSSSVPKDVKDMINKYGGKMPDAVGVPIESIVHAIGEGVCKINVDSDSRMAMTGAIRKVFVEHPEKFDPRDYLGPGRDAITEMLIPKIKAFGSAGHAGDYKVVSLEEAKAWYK
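Giardia FBPA (40 nM reagent) was preincubated 10 min at RT with compound (up to 57.5 uM final), then substrate plus GAPDH/TPI/NAD/arsenate coupling system with diaphorase/resazurin was added; resorufin fluorescence (525/598 nm) was read after 20 min.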
Hits are given with their value. In the library only some 3.6% were active in any assay of this set; here they are far more common. The call rests on the fitted dose curve; in most records, active means well fitted curve in the direction sought with a large enough effect; inconclusive means small, poorly fitted or top-dose-only effect, or another doubt; inactive means no such curve, though single readings can be large; an effect the other way counts as inactive or inconclusive.

For COc1ccc(Cc2nnc(Nc3ccc4c(c3)OCCO4)[nH]c2=O)cc1 the results were AmpC inh no detg inactive, AmpC inh detg inactive, Sm TGR inh inactive and FBPA Giardia inh inactive.
For Cc1ccc(NC(=O)/C(C#N)=N/Nc2ccc(C(=O)O)cc2)c(C)c1 the results were AmpC inh no detg inactive, AmpC inh detg inactive, Sm TGR inh inactive and FBPA Giardia inh inactive.
CCN(CC)C(=O)c1sc2c(c1C)c(=O)n(CCc1ccccc1)c(=O)n2Cc1cc(C)ccc1C was read as AmpC inh detg inactive and Sm TGR inh inactive.
Screening COCc1cc(C)nc(N/N=C/c2ccc(-c3ccc(Cl)cc3[N+](=O)[O-])o2)c1C#N returned AmpC inh no detg inactive, AmpC inh detg inactive, Sm TGR inh 8.91µM and FBPA Giardia inh inconclusive.
For Cc1cc(NS(=O)(=O)c2ccc(NC(=O)/C=C/c3ccc(C)o3)cc2)nc(C)n1 the results were AmpC inh no detg inactive, AmpC inh detg inactive, Sm TGR inh 3.16µM and FBPA Giardia inh inactive.
Screening CC[C@]12c3[nH]c4ccccc4c3CCN1C(=O)C(CC(=O)NCc1ccc(OC)c(OC)c1)C[C@@H]2C(=O)N1CCN(C(=O)C2CC2)CC1 (stereo partly specified) returned AmpC inh no detg inactive.
`O=C(CN1C(=O)CCSc2ccccc21)N1CCC2(CC1)OCCO2` gave AmpC inh no detg 0.28µM, AmpC inh detg inactive, Sm TGR inh inactive and FBPA Giardia inh inactive.
For COc1cc2cc(CCOC(=O)c3ccc(C(F)(F)F)cc3)oc(=O)c2cc1OC the results were AmpC inh no detg inactive, AmpC inh detg inactive and Sm TGR inh inconclusive.
`CC(=O)Nc1ccc2nc(CN3CCN(CC(C)C)C(CCO)C3)ccc2c1` (stereo unspecified) gave AmpC inh no detg inactive, AmpC inh detg inactive, Sm TGR inh inconclusive and FBPA Giardia inh inactive.
For Cc1cccc(N(C(=O)c2snc(C(N)=O)c2N)C(C(=O)NCC2CCCO2)c2ccc(N(C)C)cc2)c1C (stereo unspecified) the results were AmpC inh no detg inactive, AmpC inh detg inactive, Sm TGR inh inactive and FBPA Giardia inh inactive.
`O=C1NC(=O)N(c2ccccc2)C(=O)/C1=C/c1coc2ccc(O)cc2c1=O` gave AmpC inh no detg inactive, AmpC inh detg inactive, Sm TGR inh inactive and FBPA Giardia inh inactive.
COc1ccc(OC)c(CNC(=O)c2ccc3c(c2)c(C)c(C)n3Cc2ccc(Cl)cc2)c1 was read as AmpC inh detg inactive and Sm TGR inh inactive.
`CN(c1ccccc1)S(=O)(=O)c1cccc(NC(=O)C2CCCO2)c1` (stereo unspecified) gave AmpC inh no detg inactive.
Screening CCOC(=O)C1CCN(C(=O)CCCn2c(=O)c3cccn3c3cccnc32)CC1 returned AmpC inh no detg inactive, AmpC inh detg inactive, Sm TGR inh 79.4µM and FBPA Giardia inh inactive.
Screening C/C(=N\NC(=O)c1cc2ccccc2cc1O)c1ccc(C)o1 returned AmpC inh no detg 7.9µM, AmpC inh detg inactive and Sm TGR inh inactive.
For CCCCn1c(N)c(N(CC(C)C)C(=O)c2ccc(OCC3CCCO3)cc2)c(=O)[nH]c1=O (stereo unspecified) the results were AmpC inh no detg inactive, AmpC inh detg inactive and Sm TGR inh inactive.
`CC(=O)Nc1ccc2nc(CN3CCN(Cc4ccc(F)cc4)C(CCO)C3)ccc2c1` (stereo unspecified) gave AmpC inh no detg inactive, AmpC inh detg inactive, Sm TGR inh 25.1µM and FBPA Giardia inh inactive.
`COC(=O)c1ccc(-n2c(CCC(=O)O)ccc2-c2ccc(C)cc2)cc1` gave AmpC inh no detg inactive, AmpC inh detg inactive, Sm TGR inh 28µM and FBPA Giardia inh inactive.
For O=C(O)c1cccc(Cn2c(Cl)c(/C=N/NC(=O)c3ccc(O)cc3)sc2=O)c1 the results were AmpC inh no detg inactive, AmpC inh detg inactive, Sm TGR inh 31.6µM and FBPA Giardia inh inactive.
For O=C(c1ccco1)N1CCC2(CCCN(Cc3ccccc3)C2)CC1 the results were FBPA Giardia inh inactive.
`CSc1ccccc1C(=O)C1CCCN(C(=O)c2cc(C(C)C)no2)C1` (stereo unspecified) gave AmpC inh no detg inactive, AmpC inh detg inactive, Sm TGR inh 22.4µM and FBPA Giardia inh inactive.
For CC(=O)Nc1ccc(-c2csc(NNC(=O)c3ccc(C)cc3)n2)cc1 the results were AmpC inh no detg inactive, AmpC inh detg inactive and FBPA Giardia inh inactive.
For Cc1cc(C(=O)COC(=O)c2ccc3c(c2)OCO3)c(C)n1CC1CCCO1 (stereo unspecified) the results were AmpC inh no detg inactive, AmpC inh detg inactive, Sm TGR inh inactive and FBPA Giardia inh inactive.
Screening Cc1ccc(NC(=O)c2cc(N3C(=O)C=CC3=O)ccc2Cl)cc1C returned AmpC inh no detg inactive, AmpC inh detg inactive, Sm TGR inh 0.79µM and FBPA Giardia inh inactive.
`CC(C)c1cc(Nc2cccc(O)c2)cc(C(C)C)c1O` gave AmpC inh no detg inactive, AmpC inh detg inactive, Sm TGR inh 8.9µM and FBPA Giardia inh inactive.
